{"source": "PubChem BioAssay (NCATS)", "note": "Active and inactive are the calls of the source. The rule behind the calls is not given here. Potency is the fitted concentration of half-maximal effect.", "data": [{"system": "HIV-1 nucleocapsid protein NCp7 (binding to TG oligonucleotide)", "test": "HIV Nucleocapsid (AID 346);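 note: potency is for inhibitors that block NC binding and lower polarization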", "details": "HIV-1 NC / fluorescein-TGTGTGTG probe, fluorescence polarization", "outline": "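NCp7 100 nM + fluorescein TG4xF 10 nM; Hepes pH 7.5/250mM NaCl/1uM ZnCl2/0.004% PEG 20000; 1 hr RT; FP, 45 s exposure; oligo-only wells as negative control.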", "values": [{"smiles": "c1ccc(CNc2ncnc3ccc(-c4ccc5c(c4)OCO5)cc23)cc1", "Potency": "> 20 µM (inactive)"}, {"smiles": "O=C(c1ccncc1)N1CCC2(CC1)CN(Cc1cc(C(F)(F)F)cc(C(F)(F)F)c1)C2", "Potency": "> 20 µM (inactive)"}, {"smiles": "COCC(=O)N1CCC2(CCN(Cc3ccccc3OC)CC2)CC1", "Potency": "> 20 µM (inactive)"}, {"smiles": "COc1ncc2nc(-c3ccc(F)cc3)c(=O)n(C3CC3)c2n1", "Potency": "> 20 µM (inactive)"}, {"smiles": "c1ccc(-c2ccc(N3CCCC4(CCNCC4)C3)cc2)cc1", "Potency": "> 20 µM (inactive)"}, {"smiles": "CN1CCN(c2ncc3nc(-c4ccccc4)c(=O)n(Cc4cccs4)c3n2)CC1", "Potency": "> 20 µM (inactive)"}, {"smiles": "CN(C)C(=O)c1ccc(-c2cc(N(C)Cc3ccco3)ncn2)cc1", "Potency": "> 20 µM (inactive)"}, {"smiles": "COc1cccc(Cn2c(=O)c(-c3ccccc3)nc3cnc(N4CCNCC4)nc32)c1", "Potency": "> 20 µM (inactive)"}, {"smiles": "CC(=O)N1CCC2(CCCN(c3ncccn3)C2)CC1", "Potency": "> 20 µM (inactive)"}, {"smiles": "COc1ccc(NC(=O)N2CC[C@@]3(CCCN(C(=O)c4c(C)noc4C)C3)C2)cc1", "Potency": "> 20 µM (inactive)"}, {"smiles": "Cc1nc2cnc(N3CCN(C)CC3)nc2n(C[C@H]2CCCO2)c1=O", "Potency": "> 20 µM (inactive)"}, {"smiles": "COCCn1c(=O)c(-c2ccc(F)cc2)nc2cnc(Oc3ccc(OC)cc3)nc21", "Potency": "> 20 µM (inactive)"}, {"smiles": "COc1ccc(C(=O)N2CCC3(CC2)CCN(c2ncccn2)CC3)cc1", "Potency": "> 20 µM (inactive)"}, {"smiles": "O=C(c1cc(C(F)(F)F)cc(C(F)(F)F)c1)N1CCC2(CC1)CN(c1ccccn1)C2", "Potency": "> 20 µM (inactive)"}, {"smiles": "CN(C)c1ncc2nc(-c3ccc(F)cc3)c(=O)n(Cc3ccc(F)cc3)c2n1", "Potency": "> 20 µM (inactive)"}, {"smiles": "CS(=O)(=O)Nc1cccc(-c2nc(-n3ccnc3)c3ccccc3n2)c1", "Potency": "> 20 µM (inactive)"}, {"smiles": "CN1CCN(c2ccnc(-c3cccnc3)n2)CC1", "Potency": "> 20 µM (inactive)"}, {"smiles": "COc1ncc2nc(-c3cn(C)c4ccccc34)c(=O)n(C)c2n1", "Potency": "> 20 µM (inactive)"}, {"smiles": "COCC(=O)N1CCC2(CCCN(C(=O)Nc3ccccc3)C2)CC1", "Potency": "> 20 µM (inactive)"}, {"smiles": "COc1cccc(-c2cc(NCc3cccc(C)c3)ncn2)c1", "Potency": "> 20 µM (inactive)"}, {"smiles": "COc1ccc(C(=O)N2CCC3(CCCN(C(=O)Nc4cccc(F)c4)C3)CC2)cc1", "Potency": "> 20 µM (inactive)"}, {"smiles": "N#Cc1ccc(CN2CC[C@@]3(CCCN(C(=O)c4cnccn4)C3)C2)cc1", "Potency": "> 20 µM (inactive)"}, {"smiles": "CN(C)c1ccc(-c2nc(NCc3cccnc3)c3ccccc3n2)cc1", "Potency": "> 20 µM (inactive)"}, {"smiles": "O=c1c(-c2ccc(F)cc2)nc2cncnc2n1Cc1ccccc1", "Potency": "> 20 µM (inactive)"}, {"smiles": "COc1ccc(Oc2ncc3nc(-c4ccc(Cl)cc4)c(=O)n(CCC#N)c3n2)cc1", "Potency": "> 20 µM (inactive)"}, {"smiles": "COc1ncc2nc(-c3ccc(Cl)cc3)c(=O)n(-c3ccccc3)c2n1", "Potency": "> 20 µM (inactive)"}, {"smiles": "COc1cccc(-c2nccc(NCc3cccc(C)c3)n2)c1", "Potency": "> 20 µM (inactive)"}, {"smiles": "CS(=O)(=O)N1CCC2(CC1)CN(C(=O)Nc1cccc(C#N)c1)C2", "Potency": "> 20 µM (inactive)"}, {"smiles": "COc1ccc(Oc2ncc3nc(C)c(=O)n(C[C@H]4CCCO4)c3n2)cc1", "Potency": "> 20 µM (inactive)"}, {"smiles": "Fc1ccc(Nc2nc(-c3ccoc3)nc3ccccc23)cc1", "Potency": "> 20 µM (inactive)"}, {"smiles": "COc1cccc(-c2nc(N3CCN(C)CC3)c3ccccc3n2)c1", "Potency": "> 20 µM (inactive)"}, {"smiles": "Cn1cc(-c2nc3cncnc3n(C3CC3)c2=O)c2ccccc21", "Potency": "> 20 µM (inactive)"}, {"smiles": "Cc1noc(C)c1C(=O)N1CCC[C@@]2(CCN(c3cccc(-c4ccccc4)c3)C2)C1", "Potency": "> 20 µM (inactive)"}, {"smiles": "COCCn1c(=O)c(-c2ccc(Cl)cc2)nc2cnc(Oc3ccc(OC)cc3)nc21", "Potency": "> 20 µM (inactive)"}, {"smiles": "O=C(c1csnn1)N1CCC[C@@]2(CCN(c3cccc(-c4ccccc4)c3)C2)C1", "Potency": "> 20 µM (inactive)"}, {"smiles": "CCNc1ncc2nc(-c3cn(C)c4ccccc34)c(=O)n(-c3ccccc3)c2n1", "Potency": "16.4 µM (inactive)"}, {"smiles": "COCCn1c(=O)c(-c2cc(F)cc(F)c2)nc2cncnc21", "Potency": "> 20 µM (inactive)"}, {"smiles": "O=c1c(-c2ccc(Cl)cc2)nc2cnc(N3CCOCC3)nc2n1CCc1ccccc1", "Potency": "> 4 µM (inactive)"}, {"smiles": "COc1ccc(Oc2ncc3nc(-c4cccc(C#N)c4)c(=O)n(C)c3n2)cc1", "Potency": "> 20 µM (inactive)"}, {"smiles": "COc1cccc(Cn2c(=O)cnc3cncnc32)c1", "Potency": "> 20 µM (inactive)"}]}]}
